The test system of this experiment is VDR:RXRa (NR concentration 270 nM, RXRa partner concentration 90 nM). In words: PBM binding z-score (relative to random genomic background probes); higher = stronger binding; sequences stand for … in GC…GCGATTGACAGCGTAGAATGAAGG
On the procedure:
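Protein-binding microarray (Agilent 4x180K custom design, double-stranded 60-nt probes: 5' GC cap, 34-nt variable region, 24-nt constant primer region; full probe sequence given). Purified or IVT nuclear receptor:RXRα heterodimers (3:1 NR:RXRα, mostly 270:90 nM) or homodimers were incubated for 1 h in PBS with 2% milk and no ligand, then detected with Alexa488 antibodies. Fluorescence from o1-orientation probes (~5 replicates averaged) was converted to z-scores against 500 random hg19 background probes. Variable regions are seed direct-repeat (DR0–DR5) sites, all their single-nucleotide variants and half-site ablations.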
CGTCCAAGGTCAGCAGCTCAGTGAAAGCGACGTG returned a PBM binding z-score of 2.09.

AAATGTAGGTTACATCCGGGTCATTCAGGCTATG returned a PBM binding z-score of 4.17.

ATCTCTAGGTACGACTCAGTTCAGTGAAGAACGC displayed a PBM binding z-score of 1.28.

On to CCGAGTAGGTTATGGGGAATTCAGGCAACGGTGA, for which the PBM binding z-score was 0.0968.

Regarding AGAATGAGGTTATAGGTAGATCAGGGAAGAAAGT, the PBM binding z-score was determined as 1.44.

Regarding CCTAGTTGATCAGGAGGTCACACACCGGATATGA, the PBM binding z-score came to 4.08.

With CGAACTAGTTCATTGACAGGACAGTGAATAGTAA, the PBM binding z-score was 1.26.

CCGACTGGGGCACGGTTACCATAACGCACAGCCA had a PBM binding z-score of -0.636.

Sequence CGCCCAAGGTCAGAGAGGTCAGTGAATGCCGAGT returned a PBM binding z-score of 7.36.

Consider CCAGACAGGTGATAAGGTAACTCAGCCTCGATTA, for which the PBM binding z-score is -0.000379.

Sequence GGAACGAGTGCAAGTTGATAGCAGAGTTTGATGG had a PBM binding z-score of 0.646.

In turn, ACTAGTTGGTCAGCTGAGGTCCCACACAATTCGG showed a PBM binding z-score of -0.0724.

Sequence CCGACTGGTGCATAAGGTTACCATAAGCCAGCCC had a PBM binding z-score of 0.347.

TTACCATGGTGAAAGGTCGTTGATGCACGCCTTG had a PBM binding z-score of 2.11.

Sequence AGAATGAGGTTATACGTAGATCAGGTAAGAAAGT registered a PBM binding z-score of 1.58.

Sequence GCATATAGGTAATACAAGGTGGAAGTCCGATTGT yielded a PBM binding z-score of -0.118.

In turn, GCAGACAGGTGAAACGCAGGTAACTAAGGGTGGC yielded a PBM binding z-score of -0.407.

Consider CGTCCAAGGTCAGAGCGGTCAGTGAATGCCGAGT, for which the PBM binding z-score came out at 5.45.

For AGTCAAAGTTCACTAGGTAACTTAAGATTCAGCT, the PBM binding z-score is 3.88.

Take ACAGACAGGTGAGGGAAGGTAACTCAGCTGGACG: the PBM binding z-score was -0.405.

For the sequence TCTCGGAGGACACGGAGGTCAGAGCTTTCCAGAG, the PBM binding z-score is 3.39.

In the case of GGAACGAGGGCATTCGAGTTGTTAGCATGGCGAT, the PBM binding z-score was found to be 2.82.

For CGAACGAGGGCATGAGTTCATAGCAAATGCCGAT, the PBM binding z-score was found to be 5.62.

Turning to CGAACTAGGTCAAAACAGGACAGTGAAGGATGAT, the PBM binding z-score came to 1.99.

The sequence CCTGCTAAGTCATGGTCAGCTAATCTACAGTATG yielded a PBM binding z-score of -0.252.

Consider TCTATGAGTTGATTAGGGCAACCGAAACAGCGGA, for which the PBM binding z-score was 0.54.

Sequence ACTAGTTGGTCAGCAGAGGTCACACACAATTCGG registered a PBM binding z-score of 4.87.

With TGAATGAGGTTAAAGATCAGGGTACGTGGCGTCG, the PBM binding z-score is 2.38.

On to TCGAGTATGTTAGGGGCATTCAGAATGGCGTCGA, for which the PBM binding z-score worked out at 0.88.

CTTCCAAGGTCATAGGAGGTCAGTGAAGACAGAT returned a PBM binding z-score of 6.66.

Turning to GCGGCTAGGTCAGGTTGGTCAGCTAACGGGTACG, the PBM binding z-score amounted to 0.482.

GCAGACAGGTGAAACGCAGGTACCTCAGGGTGGC: the PBM binding z-score is -0.756.

On to TCAGACAGGTGAAGGTAAATCAGGTACGCAGTCG, for which the PBM binding z-score is 1.2.

TAGCCTAGGTCATTGGGCCAGTTTAGTACGCATC had a PBM binding z-score of 2.37.

Sequence CGTCAAAGTCCAACTAAGGTAACGTAAAGCACGC had a PBM binding z-score of 0.393.

Turning to TCTGCTAGGTCAACGATGGTCAGCTCATCTGCTA, the PBM binding z-score was 1.65.

CGTCAAAGTTCAACTAAGGTAACGTACAGCACGC: the PBM binding z-score was determined as 4.64.

CCGAGTAAGTTATGGGGCATTCAGGCAACGGTGA came in with a PBM binding z-score of -0.346.

Turning to ATATGTAGGTTAGATGGGGTCATTCAGACTAGGC, the PBM binding z-score is 6.54.

As for ATCTCCAGGTAAGACTCAGTTCAGTGAAGAACGC, the PBM binding z-score stood at 1.05.

(Values after the supplement of paper PMC6555819.)
